Laboratory results reported in PubChem BioAssay (EPA / NIEHS).
Activity calls are given as the source filed them. The calls were made as follows: active = hit-call score of the fitted dose curve at least 0.9, where 1 is the maximum; inactive = score below 0.9.

target: Aryl hydrocarbon receptor (Homo sapiens) (UniProt P35869); assay: ATG_Ahr_CIS: Attagene CIS-FACTORIAL HepG2 Assay for human Aryl Hydrocarbon Receptor (Ahr) (AID 2282930); conditions: HepG2 AhR cis-factorial reporter transcription; actives raise or lower the signal
In short: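 Endogenous factor activity is tracked through cis-promoter reporter units transfected into HepG2 cells. Transcript levels at 24 h are read by fluorescent RT-PCR and capillary electrophoresis, with activity in either direction scored relative to DMSO.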

Chain of Aryl hydrocarbon receptor (Homo sapiens) (P35869 whole entry, looked up): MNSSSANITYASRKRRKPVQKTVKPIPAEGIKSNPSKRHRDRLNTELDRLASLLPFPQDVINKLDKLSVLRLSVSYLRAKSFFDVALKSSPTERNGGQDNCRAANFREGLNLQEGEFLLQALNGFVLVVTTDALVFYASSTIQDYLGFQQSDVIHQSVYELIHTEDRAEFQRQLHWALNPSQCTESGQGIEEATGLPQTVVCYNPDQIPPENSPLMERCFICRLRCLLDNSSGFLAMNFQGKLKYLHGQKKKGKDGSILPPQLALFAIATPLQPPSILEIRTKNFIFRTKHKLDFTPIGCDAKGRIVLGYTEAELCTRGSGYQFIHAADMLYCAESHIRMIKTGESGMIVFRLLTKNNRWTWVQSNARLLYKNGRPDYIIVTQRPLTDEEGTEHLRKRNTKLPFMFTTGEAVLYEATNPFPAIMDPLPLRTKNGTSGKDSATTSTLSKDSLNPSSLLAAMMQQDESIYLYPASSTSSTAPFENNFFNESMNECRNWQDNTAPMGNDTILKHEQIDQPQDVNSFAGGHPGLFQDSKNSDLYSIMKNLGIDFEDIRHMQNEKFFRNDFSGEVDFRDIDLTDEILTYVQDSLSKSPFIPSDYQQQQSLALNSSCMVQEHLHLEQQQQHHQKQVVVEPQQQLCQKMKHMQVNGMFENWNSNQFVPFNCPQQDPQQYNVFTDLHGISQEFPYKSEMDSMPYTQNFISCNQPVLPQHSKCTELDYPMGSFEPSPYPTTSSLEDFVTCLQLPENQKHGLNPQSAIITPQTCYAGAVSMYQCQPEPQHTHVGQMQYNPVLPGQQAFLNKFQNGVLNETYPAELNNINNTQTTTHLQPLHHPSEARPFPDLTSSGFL

**Q.** Which outcome does the source give for `CC(C)(c1ccccc1)c1ccc(Nc2ccc(C(C)(C)c3ccccc3)cc2)cc1` here?
**A.** inactive

**Q.** With `CCCCC(C=O)CC` (centres undefined) as the compound, how does the outcome read?
**A.** inactive

**Q.** With `O=C1CCCCC1C1CCCCC1` (centres undefined) as the compound, how does the outcome read?
**A.** inactive

**Q.** For `C=CC(=O)OCCCCCCOC(=O)C=C`, which outcome is on record?
**A.** inactive

**Q.** With `CC(C)(CO)C(O)C(=O)NCCCO` (centres undefined) as the compound, how does the outcome read?
**A.** inactive

**Q.** Which outcome does the source give for `CC(C)COC(=O)CC(C(=O)OCC(C)C)S(=O)(=O)O` (centres undefined) here?
**A.** inactive

**Q.** For `CCCCCCC=O`, which outcome is on record?
**A.** inactive

**Q.** With `C1CNCCN1` as the compound, how does the outcome read?
**A.** inactive

**Q.** For `O=C(O)CCC(=O)O`, which outcome is on record?
**A.** inactive

**Q.** Which outcome does the source give for `COC(OC)(C(=O)c1ccccc1)c1ccccc1` here?
**A.** inactive

**Q.** Which outcome does the source give for `CCCCC1CCC(=O)O1` (centres undefined) here?
**A.** inactive

**Q.** With `CC(=O)c1ccc(S(=O)(=O)NC(=O)NC2CCCCC2)cc1` as the compound, how does the AC50 read?
**A.** 100 µM (active)

**Q.** With `C=C(C)C(=O)OCC(O)COc1ccc(C(C)(C)c2ccc(OCC(O)COC(=O)C(=C)C)cc2)cc1` (centres undefined) as the compound, how does the outcome read?
**A.** inactive

**Q.** Which outcome does the source give for `CC1CC(=O)CC(C)(C)C1` (centres undefined) here?
**A.** inactive

**Q.** Which outcome does the source give for `C[Si]1(C)O[Si](C)(C)O[Si](C)(C)O[Si](C)(C)O[Si](C)(C)O1` here?
**A.** inactive

**Q.** Which outcome does the source give for `C=C(C)C(=O)OCCOC(=O)C(=C)C` here?
**A.** inactive

**Q.** For `CCC1COC(=O)O1` (centres undefined), which outcome is on record?
**A.** inactive

test system: not listed separately; assay: ATG_AP_1_CIS: Attagene CIS-FACTORIAL HepG2 Assay for human Activator Protein 1 (AP-1) (AID 2282931); conditions: HepG2 Attagene cis-factorial AP-1 reporter mRNA; actives raise or lower the signal
In short: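 Multiplexed HepG2 reporter assay, 24 h dosing. mRNA induction detected by RT-PCR plus capillary electrophoresis. Activity fitted in both directions against DMSO.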

**Q.** Which outcome does the source give for `CC(C)(c1ccccc1)c1ccc(Nc2ccc(C(C)(C)c3ccccc3)cc2)cc1` here?
**A.** inactive

**Q.** With `c1ccc2cnccc2c1` as the compound, how does the outcome read?
**A.** inactive

**Q.** With `CCC(C)N` (centres undefined) as the compound, how does the outcome read?
**A.** inactive

**Q.** With `CCCCC(C=O)CC` (centres undefined) as the compound, how does the outcome read?
**A.** inactive

**Q.** Which outcome does the source give for `[Cl][Eu]([Cl])[Cl]` here?
**A.** inactive

**Q.** Which outcome does the source give for `O=C1CCCCC1C1CCCCC1` (centres undefined) here?
**A.** inactive

**Q.** For `Nc1cccc(N)n1`, which outcome is on record?
**A.** inactive

**Q.** Which outcome does the source give for `CC(C)(C)C1CCC(=O)CC1` here?
**A.** inactive

**Q.** With `C=CC(=O)OCCCCCCOC(=O)C=C` as the compound, how does the outcome read?
**A.** inactive

**Q.** Which outcome does the source give for `CC(C)(CO)C(O)C(=O)NCCCO` (centres undefined) here?
**A.** inactive

**Q.** Which AC50 does the source give for `CCOC(=O)/C=C\C(=O)OCC` here?
**A.** 50.5 µM (active)

**Q.** For `CCCCNS(=O)(=O)c1ccccc1`, which outcome is on record?
**A.** inactive

**Q.** With `CCCC(CC)c1ccccc1` (centres undefined) as the compound, how does the AC50 read?
**A.** 167 µM (active)

**Q.** Which outcome does the source give for `CC(C)c1ccc(O)c(C(C)C)c1` here?
**A.** inactive

**Q.** For `CC(C)COC(=O)CC(C(=O)OCC(C)C)S(=O)(=O)O` (centres undefined), which outcome is on record?
**A.** inactive

**Q.** For `CC(C)CCOCc1ccccc1`, which outcome is on record?
**A.** inactive

**Q.** For `C=CC(=O)OCC(C)OCC(C)OCC(C)OC(=O)C=C` (centres undefined), which AC50 is on record?
**A.** 73.4 µM (active)

**Q.** For `CCCCCCCCCCCC(=O)N(C)CC(=O)O`, which outcome is on record?
**A.** inactive

**Q.** With `CC=C(C)C(C)=O` as the compound, how does the outcome read?
**A.** inactive

**Q.** Which outcome does the source give for `CC(C)CC(=O)OCc1ccccc1` here?
**A.** inactive

**Q.** Which outcome does the source give for `CCCCCCC=O` here?
**A.** inactive

**Q.** With `O=C1CCCCCCCCCCC1` as the compound, how does the outcome read?
**A.** inactive

**Q.** With `C1CNCCN1` as the compound, how does the outcome read?
**A.** inactive

**Q.** For `O=C(O)CCC(=O)O`, which outcome is on record?
**A.** inactive

**Q.** With `COC(OC)(C(=O)c1ccccc1)c1ccccc1` as the compound, how does the outcome read?
**A.** inactive

**Q.** Which outcome does the source give for `CCCCC1CCC(=O)O1` (centres undefined) here?
**A.** inactive

**Q.** For `CC(=O)c1ccc(S(=O)(=O)NC(=O)NC2CCCCC2)cc1`, which outcome is on record?
**A.** inactive

**Q.** With `C=C(C)C(=O)OCC(O)COc1ccc(C(C)(C)c2ccc(OCC(O)COC(=O)C(=C)C)cc2)cc1` (centres undefined) as the compound, how does the AC50 read?
**A.** 63.7 µM (active)

**Q.** With `CC1CC(=O)CC(C)(C)C1` (centres undefined) as the compound, how does the outcome read?
**A.** inactive

**Q.** Which outcome does the source give for `[Cl][Sc]([Cl])[Cl]` here?
**A.** inactive

**Q.** Which outcome does the source give for `O=S(=O)(O)c1ccc(Nc2nc(Nc3ccc(C=Cc4ccc(Nc5nc(Nc6ccc(S(=O)(=O)O)cc6)nc(N(CCO)CCO)n5)cc4S(=O)(=O)O)c(S(=O)(=O)O)c3)nc(N(CCO)CCO)n2)cc1` here?
**A.** inactive

**Q.** For `CC(CC=O)CC(C)(C)C` (centres undefined), which outcome is on record?
**A.** inactive

**Q.** Which outcome does the source give for `C[Si]1(C)O[Si](C)(C)O[Si](C)(C)O[Si](C)(C)O[Si](C)(C)O1` here?
**A.** inactive

**Q.** For `CCCCCCCCCCCC(=O)OCC`, which outcome is on record?
**A.** inactive

**Q.** For `C=C(C)C(=O)OCCOC(=O)C(=C)C`, which outcome is on record?
**A.** inactive

**Q.** With `CCC1COC(=O)O1` (centres undefined) as the compound, how does the outcome read?
**A.** inactive

**Q.** Which outcome does the source give for `CCCCOC(=O)C(C)CC` (centres undefined) here?
**A.** inactive
